Screen size: about 5,500 compounds; about 2,000 (36%) were called active. About 18% were inconclusive and are not listed. Rule as the data show it: active = normalized growth mostly below about 0.91 (no sharp cut-off); inconclusive = no clear call, values can overlap the other calls; inactive = mostly above about 0.92. The list shows a part of the results.
Experiment: chemical genetic growth profiling, strain panel (AID 1159580);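 also: tested at 20 µM; growth read once vehicle control cultures reached saturation at 30 °C; 1 = growth at the plate median or of vehicle wells; lower values mean less growth of the strain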
Details: S. cerevisiae deletion strains, growth OD

Measured: normalized growth

COc1cc2ccc(=O)oc2c(OC)c1OC
inactive: locus YAL021C, strain ccr4, active compounds read low 1 | locus YAL026C, strain drs2, active compounds read low 0.983 | locus YAL030W, strain snc1, active compounds read low 0.98 | locus YBL061C, strain skt5, active compounds read low 0.997 | locus YBR009C, strain hhf1, active compounds read low 0.998 | locus YBR021W, strain FUR4, active compounds read low 0.97 | locus YBR023C, strain chs3, active compounds read low 0.995 | locus YBR171W, strain sec66, active compounds read low 0.974 | locus YBR229C, strain ROT2, active compounds read low 1.02 | locus YBR231C, strain swc5, active compounds read low 1.02 | locus YBR279W, strain paf1, active compounds read low 0.991 | locus YCL011C, strain gbp2, active compounds read low 0.977 | locus YCL016C, strain dcc1, active compounds read low 0.971 | locus YCL029C, strain bik1, active compounds read low 1.03 | locus YCL069W, strain vba3, active compounds read low 0.975 | locus YCR088W, strain abp1, active compounds read low 0.98 | locus YDL005C, strain med2, active compounds read low 0.977 | locus YDL035C, strain GPR1, active compounds read low 1.04 | locus YDL040C, strain nat1, active compounds read low 0.978 | locus YDL074C, strain BRE1, active compounds read low 1.03 | locus YDL101C, strain DUN1, active compounds read low 1.02 | locus YDL134C, strain PPH21, active compounds read low 1.02 | locus YDL185W, strain tfp1, active compounds read low 1.03 | locus YDL192W, strain arf1, active compounds read low 1.01 | locus YDR001C, strain nth1, active compounds read low 1 | locus YDR069C, strain doa4, active compounds read low 0.99 | locus YDR101C, strain arx1, active compounds read low 1 | locus YDR137W, strain rgp1, active compounds read low 0.997 | locus YDR159W, strain sac3, active compounds read low 1.04 | locus YDR162C, strain NBP2, active compounds read low 1.05 | locus YDR195W, strain ref2 0.984 | locus YDR297W, strain sur2, active compounds read low 0.997 | locus YDR318W, strain mcm21, active compounds read low 1.03 | locus YDR334W, strain swr1, active compounds read low 0.98 | locus YDR335W, strain msn5, active compounds read low 0.973 | locus YDR388W, active compounds read low 1.02 | locus YDR392W, strain spt3, active compounds read low 1 | locus YDR502C, strain sam2, active compounds read low 1.02 | locus YEL003W, strain gim4, active compounds read low 0.968 | locus YEL037C, strain rad23, active compounds read low 0.987 | locus YEL061C, strain CIN8 (second series), active compounds read low 0.996 | locus YER015W, strain faa2, active compounds read low 0.995 | locus YER016W, strain bim1, active compounds read low 0.959 | locus YER110C, active compounds read low 1.01 | locus YER111C, strain swi4, active compounds read low 0.979 | locus YER155C, strain BEM2 (second series), active compounds read low 0.982 | locus YER155C, strain BEM2, active compounds read low 1 | locus YER167W, strain BCK2, active compounds read low 1.02 | locus YFR010W, strain ubp6, active compounds read low 1.01 | locus YGL078C, strain dbp3, active compounds read low 1.04 | locus YGL086W, strain mad1, active compounds read low 1 | locus YGL167C, strain pmr1, active compounds read low 0.983 | locus YGL173C, strain kem1, active compounds read low 0.956 | locus YGL227W, strain vid30, active compounds read low 0.976 | locus YGL240W, strain doc1, active compounds read low 0.985 | locus YGL248W, strain PDE1, active compounds read low 1.03 | locus YGL253W, strain hxk2, active compounds read low 0.992 | locus YGR135W, strain pre9, active compounds read low 1.04 | locus YGR229C, strain SMI1, active compounds read low 1.01 | locus YGR252W, strain gcn5, active compounds read low 1 | locus YHR013C, strain ard1, active compounds read low 0.953 | locus YHR027C, strain rpn1, active compounds read low 0.996 | locus YHR079C, strain IRE1 (second series), active compounds read low 1.01 | locus YHR094C, strain hxt1, active compounds read low 1.02 | locus YHR129C, strain ARP1, active compounds read low 1.01 | locus YHR142W, strain chs7, active compounds read low 0.951 | locus YHR200W, strain rpn10, active compounds read low 1.02 | locus YIL066C, strain RNR3, active compounds read low 1.03 | locus YIL073C, strain SPO22, active compounds read low 1.07 | locus YIL125W, strain kgd1, active compounds read low 1.01 | locus YIR030C, strain dcg1, active compounds read low 1.02 | locus YJL092W, strain hpr5, active compounds read low 0.967 | locus YJL095W, strain BCK1 (second series), active compounds read low 0.978 | locus YJL095W, strain BCK1, active compounds read low 1.02 | locus YJL115W, strain asf1, active compounds read low 0.987 | locus YJL129C, strain trk1, active compounds read low 0.961 | locus YJL134W, strain LCB3, active compounds read low 1.01 | locus YJL154C, strain vps35, active compounds read low 0.979 | locus YJL164C, strain tpk1, active compounds read low 0.991 | locus YJL166W, strain qcr8, active compounds read low 0.978 | locus YJL168C, strain set2, active compounds read low 1.02 | locus YJL187C, strain SWE1 (second series), active compounds read low 1.02 | locus YKL009W, strain mrt4, active compounds read low 1.07 | locus YKL068W, active compounds read low 0.996 | locus YKL085W, strain MDH1 (second series), active compounds read low 1.01 | locus YKL085W, strain MDH1, active compounds read low 1.01 | locus YKL160W, strain elf1, active compounds read low 0.965 | locus YKL190W, strain CNB1, active compounds read low 1.01 | locus YKR001C, strain vps1, active compounds read low 0.992 | locus YKR026C, strain gcn3, active compounds read low 1 | locus YKR091W, strain srl3, active compounds read low 0.964 | locus YLL001W, strain dnm1, active compounds read low 0.987 | locus YLL026W, active compounds read low 0.992 | locus YLL041C, strain sdh2, active compounds read low 0.979 | locus YLR027C, strain aat2, active compounds read low 0.987 | locus YLR039C, strain RIC1, active compounds read low 1.07 | locus YLR058C, strain SHM2, active compounds read low 1.04 | locus YLR102C, strain apc9, active compounds read low 1.02 | locus YLR221C, strain rsa3, active compounds read low 1.02 | locus YLR258W, strain gsy2, active compounds read low 0.992 | locus YLR262C, strain YPT6 (second series), active compounds read low 1 | locus YLR268W, strain sec22, active compounds read low 1.03 | locus YLR320W, strain mms22, active compounds read low 1.02 | locus YLR342W, strain FKS1, active compounds read low 0.979 | locus YLR357W, strain rsc2, active compounds read low 0.964 | locus YLR370C, strain arc18, active compounds read low 0.979 | locus YLR371W, strain rom2, active compounds read low 1.01 | locus YLR384C, strain iki3, active compounds read low 0.991 | locus YLR418C, strain cdc73, active compounds read low 1.03 | locus YML016C, strain PPZ1, active compounds read low 1.03 | locus YML032C, strain rad52, active compounds read low 0.996 | locus YML120C, strain ndi1, active compounds read low 0.979 | locus YML124C, strain tub3, active compounds read low 1.02 | locus YMR058W, strain fet3, active compounds read low 0.974 | locus YMR078C, strain ctf18, active compounds read low 1.02 | locus YMR125W, strain sto1, active compounds read low 0.976 | locus YMR129W, active compounds read low 0.991 | locus YMR205C, strain PFK2, active compounds read low 0.995 | locus YMR223W, strain ubp8, active compounds read low 0.999 | locus YMR231W, strain pep5, active compounds read low 0.98 | locus YMR307W, strain GAS1, active compounds read low 1.07 | locus YNL067W, strain RPL9B, active compounds read low 1.02 | locus YNL071W, strain lat1, active compounds read low 0.999 | locus YNL153C, strain GIM3, active compounds read low 1.02 | locus YNL209W, strain ssb2, active compounds read low 0.976 | locus YNL233W, strain BNI4, active compounds read low 1.01 | locus YNL248C, strain rpa49, active compounds read low 0.962 | locus YNL250W, strain rad50, active compounds read low 1.03 | locus YNL271C, strain bni1, active compounds read low 1.02 | locus YNL298W, strain CLA4, active compounds read low 0.999 | locus YNL307C, strain MCK1, active compounds read low 1.03 | locus YNL322C, strain KRE1 (second series), active compounds read low 0.971 | locus YNL322C, strain KRE1, active compounds read low 1.02 | locus YNR049C, strain mso1, active compounds read low 0.954 | locus YNR052C, strain pop2, active compounds read low 1.02 | locus YOL006C, strain TOP1, active compounds read low 1.06 | locus YOL012C, strain htz1 1.05 | locus YOL147C, strain pex11, active compounds read low 1.01 | locus YOR001W, strain rrp6, active compounds read low 1.02 | locus YOR061W, strain CKA2, active compounds read low 1.04 | locus YOR069W, strain VPS5, active compounds read low 1.01 | locus YOR070C, strain gyp1, active compounds read low 0.994 | locus YOR080W, strain dia2, active compounds read low 0.968 | locus YOR083W, strain WHI5, active compounds read low 0.952 | locus YOR106W, strain vam3, active compounds read low 0.969 | locus YOR136W, strain idh2, active compounds read low 1.03 | locus YOR144C, strain elg1, active compounds read low 1.02 | locus YOR184W, strain ser1, active compounds read low 1.04 | locus YOR265W, strain rbl2, active compounds read low 0.994 | locus YOR270C, strain vph1, active compounds read low 0.957 | locus YOR290C, strain snf2, active compounds read low 0.964 | locus YOR316C, strain cot1, active compounds read low 1.02 | locus YPL051W, strain arl3, active compounds read low 0.982 | locus YPL078C, strain atp4, active compounds read low 0.966 | locus YPL106C, strain sse1, active compounds read low 0.977 | locus YPL240C, strain hsp82, active compounds read low 0.986 | locus YPR119W, strain clb2, active compounds read low 1.01 | locus YPR141C, strain kar3, active compounds read low 1.02 | locus YPR163C, strain tif3, active compounds read low 1.03 | locus YPR167C, strain met16, active compounds read low 1.04 | strain wtn01, active compounds read low 1.02

From PubChem BioAssay AID1159580 (chemical genetic matrix, 2015)
